# Rows were chosen to be rich in hits. Some 1.2% of all compounds tested hit in one or more screens of this group.
# RXFP1 agonist = qHTS Assay for Agonists of the Relaxin Receptor RXFP1; HEK293T-RXFP1 cAMP TR-FRET, 30 min; response scale: percent of porcine relaxin response, buffer zero; Potency, µM (highest dose often 57.5 µM), for inactives: at the highest dose activation, most hits filed as activators; actives 0.3% (n = 370,000); active = well fitted activation curve with a large enough effect; inconclusive = small, poorly fitted or top-dose-only effect; also: potency is read from the fitted curve at half-maximal effect; % is scaled to controls: 0 for no effect and ±100 for the full control effect; nearly all actives have a fitted effect of over 60% in size
# Target sequence (Q9HBX9 whole entry, looked up): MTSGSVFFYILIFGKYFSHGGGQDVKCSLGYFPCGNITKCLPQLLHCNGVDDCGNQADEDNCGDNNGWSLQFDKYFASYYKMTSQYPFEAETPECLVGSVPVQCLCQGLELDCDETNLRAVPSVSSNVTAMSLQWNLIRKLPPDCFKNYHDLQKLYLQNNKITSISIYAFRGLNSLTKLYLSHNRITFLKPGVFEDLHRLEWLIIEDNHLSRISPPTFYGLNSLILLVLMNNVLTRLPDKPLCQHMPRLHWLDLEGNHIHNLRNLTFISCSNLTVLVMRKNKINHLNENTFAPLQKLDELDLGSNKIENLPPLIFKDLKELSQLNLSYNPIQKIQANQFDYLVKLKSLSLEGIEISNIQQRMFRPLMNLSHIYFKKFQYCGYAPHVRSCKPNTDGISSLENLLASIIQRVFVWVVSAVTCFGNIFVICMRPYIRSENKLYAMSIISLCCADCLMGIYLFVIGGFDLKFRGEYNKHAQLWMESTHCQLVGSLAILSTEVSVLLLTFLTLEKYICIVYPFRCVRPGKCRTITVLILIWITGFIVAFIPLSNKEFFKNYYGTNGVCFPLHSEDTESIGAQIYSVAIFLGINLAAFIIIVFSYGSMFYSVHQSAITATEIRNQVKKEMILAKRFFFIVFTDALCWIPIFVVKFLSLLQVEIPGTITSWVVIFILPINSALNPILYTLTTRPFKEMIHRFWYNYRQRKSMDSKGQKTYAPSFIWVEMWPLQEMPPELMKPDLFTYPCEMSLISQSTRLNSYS
#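 HEK293 cells stably expressing RXFP1, treated 30 min at 37C with compounds plus PDE4 inhibitor Ro 20174; cAMP measured by HTRF TR-FRET. Normalized to buffer and 29 nM porcine relaxin; EC50 by Hill fit.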
# gsp agonist = qHTS for Agonist of gsp, the Etiologic Mutation Responsible for Fibrous Dysplasia/McCune-Albright Syndrome: qHTS; gsp mutant cells, cAMP HTRF, 30 min; Potency, µM (highest dose often 76.9 µM), for the others: at the highest dose activation (cAMP increase), actives largely listed as activators; actives 0.13% (n = 340,000); AID 624287, 2012; active = well fitted activation curve with a large enough effect; inconclusive = small, poorly fitted or top-dose-only effect, or another doubt; inactive = no such curve, though single readings can be large or run the other way; cell line not stated here;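 also: phosphodiesterase inhibitor Ro 20-1724 added with compounds to block cAMP breakdown; potency is read from the fitted curve at half-maximal effect; nearly all actives have a fitted effect of over 60% in size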
#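 Cells in DMEM/10% FBS with G418 were pretreated with compounds in DMSO plus […] (300 uM stock) for 30 min at 37C. cAMP was measured by HTRF (cAMP-d2 plus anti-cAMP antibody-K) after 30 min at room temperature.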
# RXFP1 antag = qHTS Assay for Antagonists of the Relaxin Receptor RXFP1; actives 0.59% (n = 350,000); AID 1259400, 2018; HEK293-RXFP1, relaxin-stimulated cAMP HTRF, 30 min; stronger effect = lower value; activity change, negative = inhibition, % at 57.5 µM;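 active = activity change of -60% or lower, but not beyond a set lower limit; inconclusive = change between -60% and -40%, or beyond the set limit; inactive = change above -40%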; also: % is scaled to controls: 0 for no effect and ±100 for the full control effect
# gsp antagonist = qHTS for Antagonists of gsp, the Etiologic Mutation Responsible for Fibrous Dysplasia/McCune-Albright Syndrome: qHTS; gsp-mutant cells, cAMP HTRF, 30 min; Potency, µM (series often up to 76.9 µM), for inactives: at the highest dose activity change, negative = inhibition, hits mostly inhibitors; actives 0.4% (n = 340,000); AID 624288, 2012; calls by dose curve; cell line not stated here;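 also: intracellular cAMP measured with PDE inhibitor Ro 20-1724 present during compound exposure; potency is read from the fitted curve at half-maximal effect; % is scaled to controls: 0 for no effect and ±100 for the full control effect; nearly all actives have a fitted effect of over 65% in size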
#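 Measurement of cellular cAMP by homogeneous time-resolved fluorescence following a 30 min compound exposure at 37C. The PDE inhibitor […] was present throughout; the assay buffer was DPBS with 0.05% BSA and 0.005% Tween 20.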
# Akt phos inh = HTS Assay for Inhibitors of Akt Phophorylation: Primary Screen; Neuro2A IGF-stimulated pAkt S473 HTRF, 20 min; stronger effect = lower value; activity change, % for hits at 50 µM; actives 0.32% (n = 360,000); AID 651550, 2012; in the data active = activity change below about -80%; inconclusive = mostly about -51% to -80%; also: % is scaled to controls: 0 for no effect and ±100 for the full control effect
#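 Neuro2A cells (4,500/well, DMEM with 0.5% FBS) were treated with compound at a single 50 µM final concentration, stimulated with 6 nM IGF for 20 min at 37 °C, and lysed. Phospho-Akt Ser473 was read by HTRF as 665/615 ratio ×10^4.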
# An asterisk follows results filed as active; i = inactive; u = inconclusive; x = no result given; ! = not confirmed by another sample; [ ] = remark or other dose.
SMILES,RXFP1 agonist,gsp agonist,RXFP1 antag,gsp antagonist,Akt phos inh
COc1ccc(CC(=O)Nc2cccc(-c3nnc(-c4cccc(C)c4)o3)c2)cc1OC,0.3%,15.9%,-20.1,31.6µM*,i
CN(C)c1ccc(/C=N/n2c(-c3cccnc3)n[nH]c2=S)cc1,4.1%,12.4%,-1.0,u,i
COC(CNC(=O)c1cnn2c(C)c(Cc3ccccc3)c(C)nc12)OC,-0.2%,-8.1%[15.4 µM],5.3,-8.8%,i
COC(=O)C1OC2(OC1C(=O)OC)c1ccccc1-c1ccccc12 (configuration not stated),-0.8%,24.9%,3.6,0.1%,-119.7%*
COc1cc(OC)cc(-c2n[nH]c(=S)n2-c2ccc3c(c2)OCO3)c1,9.9%,7.08µM*,-16.3,-14.9%,i
CNC(=O)c1cc2ncc(C(F)(F)F)cc2s1,4.7%,u,-82.4*,0.0%,i
Cn1c(CCCOc2ccc(Cl)cc2Cl)nnc1SCC(=O)Nc1cccc(F)c1,2.6%,-2.4%[15.4 µM],-20.6,-22.8%,i
COc1cc(NC(=O)CN2CCN(c3ccccc3F)CC2)cc(OC)c1,2.1%,-4.4%,1.1,-0.5%,i
COc1ccc(C2=CC(=O)N(Nc3ccccc3)C2=O)cc1,2.4%,21.9%[15.4 µM],u,26.1%,i
Cc1ccc(-c2cc3ncc(C(=O)c4cc([N+](=O)[O-])ccc4O)cn3n2)cc1,-0.7%,x,x,x,x
CC[N+]1(CC)CCC(=C(c2ccccc2)c2ccccc2)C1C (configuration not stated),x,x,-6.3,x,x
CCCCN(CCCC)C(C(N)=O)c1ccc(OC)cc1 (configuration not stated),x,x,-13.1,x,x
Cc1cccc(C(=O)Nc2nnc(S(=O)(=O)N(C)Cc3ccc(Cl)cc3)s2)c1,12.7%,x,-7.8,x,x
COc1cc(-c2nnn(CC(=O)Nc3ccc(OC(F)(F)F)cc3)n2)cc(OC)c1OC,-0.2%,x,-17.2,x,x
CC1(C)COCN1S(=O)(=O)c1ccc(C(=O)Nc2nnc(-c3ccc(Cl)s3)o2)cc1,-0.2%,-1.2%,-12.5,31.6µM*,i
O=C(Nc1nncs1)c1c(F)c(F)c(F)c(F)c1F,0.1%,-0.6%,-9.4,39.8µM*,i
N#CC(C#N)C(c1ccsc1)c1c(-c2ccccc2)[nH][nH]c1=O (configuration not stated),1.0%,19.1%,-7.9,-4.3%,-107.9%*
CCn1nc(C)cc1-c1nnc(Sc2ncc([N+](=O)[O-])s2)n1C,1.5%,7.9%,-72.8*,10.8%,i
O=C(O)c1ccccc1-c1nc(-c2ccccc2)c(-c2ccccc2)[nH]1,6.3%,1.1%[15.4 µM],-3.3,-12.9%,i
COC(=O)C1C(c2ccccc2)C(C(=O)O)C1c1ccccc1 (configuration not stated),-2.2%,9.6%,12.4,8.5%,i
CCOC(=O)c1c(-c2ccc(OC)c(OC)c2)csc1NC(=O)C1CCCO1 (configuration not stated),1.0%,-3.9%[15.4 µM],-16.0,25.1µM*,i
Cc1[nH]c2ccc(C(=O)NCCc3ccccc3Cl)cc2c1C,0.0%,x,-15.9,x,x
COc1cccc(CNC(=O)c2cc(S(=O)(=O)N3CCOCC3)cn2C)c1,0.4%,-9.2%,-82.0*,0.3%,i
N=c1c2c(-c3ccccc3)c(-c3ccccc3)n(Cc3ccco3)c2ncn1Cc1ccco1,2.1%,5.0%,-102.3*,3.8%,i
Cc1ccc(N(C(=O)c2cccc(C)c2)S(=O)(=O)c2ccc(Cl)cc2)cc1,0.9%,x,-19.8,x,x
SMILES,RXFP1 agonist,gsp agonist,RXFP1 antag,gsp antagonist,Akt phos inh
COc1cccc(N2CCN(c3cnc4ccccc4n3)CC2)c1,-1.8%,15.0%[15.4 µM],-19.7,44.7µM*,i
CCOc1ccc(Cn2c(=O)sc3ccccc32)cc1,0.0%,u,-2.2,-7.9%,i
CCc1ccc2[nH]c(=O)c(CN(CCN(CC)CC)C(=S)NCc3ccco3)cc2c1,0.1%,28.3%,-10.3,9.1%,i
Cc1ccc(C)c(CNC(=O)c2ccc3c(c2)nc2n3CCCCC2)c1,7.3%,x,-22.1,x,x
CCCCNc1c(-c2ccc(SC3CCCCC3)c(OC)c2)nc2ccc(C)cn12,x,x,x,-3.2%,i
CCCCNc1c(-c2ccc(OC)c(SC(C)CC)c2)nc2ccc(Cl)cn12 (configuration not stated),x,5.1%,x,-21.5%,i
CC(Oc1ccc(Cl)cc1Cl)C(=O)Nc1cccnc1 (configuration not stated),2.3%,4.7%,-9.3,u,-111.8%*
O=C(N/N=C/c1cccc(Br)c1)c1ccc(Cn2cc(Br)cn2)o1,-0.6%,35.5%[15.4 µM],u,35.5µM*,i
CCCCN(C)CC(O)Cn1cc(/C=C/C(=O)c2ccc(OC)c(OC)c2)c2ccccc21 (configuration not stated),-1.0%,x,x,x,x
O=[N+]([O-])c1ccc2nc(-c3ccncc3)[nH]c2c1,26.8%,10µM*,0.3,-2.6%,i
Cc1cc(C)nc(SCc2cc(=O)c(OC(=O)c3ccc(Cl)c([N+](=O)[O-])c3)co2)n1,4.8%,-38.1%,-3.2,35.5µM*,i
Cc1ccccc1N(C(=O)c1snc(C(N)=O)c1N)C(C(=O)NCc1ccccc1)c1ccc(O)cc1 (configuration not stated),12.1%,-30.9%[15.4 µM],-30.2,10.7%,i
O=C(O)c1ccccc1-c1nc2ccccc2c(=O)[nH]1,2.0%,0.3%,-3.4,16.5%,-105.3%*
Cc1cc(C)n(CC(O)Cn2c3ccccc3c3ccccc32)n1 (configuration not stated),-1.4%,u,-5.3,-13.2%,i
CCc1c(C(=O)O)[nH]c2ccc(Br)cc12,u,3.98µM*,21.3,10.5%,i
Cc1cc(=O)[nH]c(SCn2nnc3ccccc3c2=O)n1,19.2%,u,-12.2,4.7%,-98.9%*
C[n+]1c2n(c3ccccc31)N=C(c1cc(C(C)(C)C)c(O)c(C(C)(C)C)c1)CS2,0.2%,19.5%,-85.5*,-2.7%,i
CCCCN(C)C(=O)Cn1c(SCC(=O)Nc2ccc(C)c(C)c2)nc2ccccc21,-2.4%,x,-0.2,x,x
O=C(CCC(=O)OCCCC(F)(F)C(F)(F)F)NC1CCCCC1,-0.7%,0.9%,19.8,-7.5%,i
CC(C)Cn1c(N)c(C(=O)COC(=O)c2cccc(Cl)c2)c(=O)n(C)c1=O,7.1%,4.1%[15.4 µM],-33.8,50.1µM*,i
COC(=O)C1(C)NC(c2cccs2)C2C(=O)N(c3ccc(F)cc3)C(=O)C21 (configuration not stated),0.5%,-11.9%,2.0,14.6%,-107.2%*
O=c1oc2c3c4c(cc2c(C(F)(F)F)c1CCN1CCOCC1)CCCN4CCC3,1.9%,23.6%,9.3,3.7%,-109.3%*
CCOC(=O)c1ccc(NC(=O)c2c(NCc3cccs3)sc3c2CCCCC3)cc1,-1.1%,x,u,x,x
O=c1nc2ccccn2c2ccc(S(=O)(=O)N3CCCCC3)cc12,20µM*,35.0%[15.4 µM],22.8,18.1%,i
Cc1ccc(NC(=O)CSc2ccc3nnc(-c4cccnc4)n3n2)cc1,u,u,0.4,14.2%,i

# Bioassay records: PubChem, National Center for Advancing Translational Sciences (NCATS)
